Mtb FBA inh = Mtb FBA enzyme inhibitors, primary screen, biochemical, fluorescence, strain H37Rv. purified M. tuberculosis FBA, fluorescence read-out. inhibition, % at 1 µM. 2.3% of 360,000 active. Fructose-bisphosphate aldolase (Mycobacterium tuberculosis (strain ATCC 25618 / H37Rv)), …; in the data active = inhibition above about 27%;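 note: 0% = vehicle and 100% = reference inhibitor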
TcdB GH inh = TcdB glycohydrolase inhibitors, primary screen, biochemical, single point, plate reader. AID 652162, 2013. TcdB glycohydrolase enzymatic assay. 0.24% of 350,000 active. inhibition, % at 9.99 µM; in the data active = inhibition above about 10%
GDH-TPI counter = GDH-TPI coupling enzyme inhibitors, primary screen, artefact control for M. tuberculosis FBA inhibitor project, biochemical, absorbance, full deck | GDH-TPI coupled enzyme counterscreen, NADH absorbance | inhibition, % at 4.8 µM | AID 588335, 2011 | 1.2% of 360,000 active; in the data active = inhibition above about 30%;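 note: 0% = DMSO wells and 100% = wells lacking the enzyme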
Y pestis TopoI = Yersinia pestis topoisomerase I inhibitors, primary screen, biochemical, cleavage product accumulation, plate reader, single point; DNA topoisomerase I (Yersinia pestis CO92); Y. pestis Topo-I cleavage product accumulation; activity, % at 10 µM; 0.064% of 360,000 active; AID 504884, 2011; in the data active = activity above about 50%, passing the limit was not always enough
PrPC TRFRET = inhibitors of human cell surface prion protein PrPC, primary screen, cell-based, TR-FRET. Major prion protein (Homo sapiens), P04156. TR-FRET read-out. inhibition, % at 13.8 µM. 0.43% of 370,000 active; in the data active = inhibition above about 24%; note: 0% = median of the test wells and 100% = reference compound wells
* = called active by the depositor. In the library only some 3.2% were active in any assay of this set; here they are far more common.

For CC(=O)c1ccc(NS(=O)(=O)Cc2ccccc2)cc1 the results were Mtb FBA inh 0.8, GDH-TPI counter 35.0*, Y pestis TopoI -0.7 and PrPC TRFRET 2.2.
For CNC(=O)C[C@H]1CC[C@@H]2[C@H](COc3ccc(NC(=O)c4ccccc4Cl)cc3C(=O)N2C)O1 the results were TcdB GH inh 2.3.
Cn1c(O)c(/C=N/c2ncccn2)c(=O)n(C)c1=O was read as Mtb FBA inh 3.7, GDH-TPI counter 32.0*, Y pestis TopoI -3.3 and PrPC TRFRET -0.7.
`CCCc1c(C(=O)N/N=C/c2ccc(C)o2)nnn1-c1nonc1N` gave Mtb FBA inh 2.9, TcdB GH inh 0.1, GDH-TPI counter 42.5*, Y pestis TopoI -1.0 and PrPC TRFRET -9.6.
Screening S=C(N/N=C/c1ccccc1Cl)Nc1ccccc1 returned Mtb FBA inh 0.9, GDH-TPI counter 29.1, Y pestis TopoI 4.5 and PrPC TRFRET -4.3.
CC(C)(C)c1ccc(CS(=O)(=O)CC(O)CN2CCCC2=O)cc1 (stereo unspecified) was read as Mtb FBA inh -0.5, TcdB GH inh -2.3, GDH-TPI counter -0.6, Y pestis TopoI -1.7 and PrPC TRFRET 8.6.
Screening CC(=O)c1sc(NC(=O)c2ccc(C(C)(C)C)cc2)nc1C returned Mtb FBA inh 2.0, TcdB GH inh -0.1, GDH-TPI counter 17.1, Y pestis TopoI 3.7 and PrPC TRFRET 6.7.
Nc1nc(NCCO)nc(NCC2CCCO2)c1[N+](=O)[O-] (stereo unspecified) was read as Mtb FBA inh -1.0, TcdB GH inh 0.7, GDH-TPI counter 37.4*, Y pestis TopoI 0.3 and PrPC TRFRET -6.9.
Cc1c(CC(=O)O)c(=O)oc2cc(OCc3nn[nH]n3)ccc12 was read as Mtb FBA inh active, GDH-TPI counter 10.7, Y pestis TopoI 0.4 and PrPC TRFRET 2.8.
Screening CCC(=O)Nc1ccc2c(c1)OC[C@H](C)N(C(=O)C1CC1)C[C@H](C)[C@H](OC)CN(C)C2=O returned TcdB GH inh 0.3.
Screening O=C(CN1CCOCC1)NCC[C@@H]1CC[C@H](NC(=O)Nc2ccc(C(F)(F)F)cc2)[C@H](CO)O1 returned TcdB GH inh -0.1.
`CN(C)CCCNC(=O)C[C@@H]1CC[C@H]2[C@@H](COC[C@H](O)CN2S(=O)(=O)c2ccc(F)cc2)O1` gave TcdB GH inh -0.3.
`Nc1nc(NCc2ccccc2)nc(NCCO)c1[N+](=O)[O-]` gave Mtb FBA inh -4.5, TcdB GH inh 0.8, GDH-TPI counter 31.7*, Y pestis TopoI 6.8 and PrPC TRFRET -11.1.
Screening CCS(=O)(=O)Nc1ccc(C(=O)CC2(O)C(=O)Nc3ccccc32)cc1 (stereo unspecified) returned Mtb FBA inh -2.4, GDH-TPI counter 38.6*, Y pestis TopoI 4.9 and PrPC TRFRET -9.5.
For Cc1ccc(S(=O)(=O)NCC[C@@H]2CC[C@H](NC(=O)C3CCOCC3)[C@@H](CO)O2)cc1 the results were TcdB GH inh -4.0.
Screening Cn1cc(Br)c(C(=O)N/N=C/c2cc3ccccc3nc2Cl)n1 returned Mtb FBA inh 4.3, TcdB GH inh 0.2, GDH-TPI counter 31.5*, Y pestis TopoI -6.9 and PrPC TRFRET -16.9.
`C/C(=C\c1cccs1)C(=O)c1c(C)cc(C)[nH]c1=O` gave Mtb FBA inh 2.4, TcdB GH inh 0.1, GDH-TPI counter 53.2*, Y pestis TopoI 5.0 and PrPC TRFRET -2.0.
For COCC(=O)N[C@H]1C=C[C@H](CC(=O)N2CCCCC2)O[C@@H]1CO the results were TcdB GH inh -0.3.
Screening CC(C)C#Cc1ccc2c(c1)O[C@@H](CN(C)CC1CCOCC1)[C@@H](C)CN([C@@H](C)CO)S2(=O)=O returned TcdB GH inh 1.6.
`COc1ccc(C(=O)Nc2cc(Cl)ccc2C(=O)O)cc1` gave Mtb FBA inh 10.1, TcdB GH inh 28.6*, GDH-TPI counter 11.6, Y pestis TopoI -3.6 and PrPC TRFRET 7.4.
COc1cc(OC)cc(C(=O)NCC(=O)OCc2cc(=O)oc3cc(OC)ccc23)c1 was read as Mtb FBA inh 14.9, TcdB GH inh 0.4, GDH-TPI counter 11.3, Y pestis TopoI 7.9 and PrPC TRFRET -2.8.
For C[C@H](CO)N1C[C@H](C)[C@@H](CN(C)C(=O)Nc2ccccc2)Oc2ccc(NS(=O)(=O)c3ccc(F)cc3)cc2CC1=O the results were TcdB GH inh -0.3.
Screening O=C(O)Cc1ccc(Nc2cnn(C34CC5CC(CC(CC(=O)O)(C5)C3)C4)c(=O)c2Cl)cc1 returned Mtb FBA inh -0.3, TcdB GH inh 0.1, GDH-TPI counter 50.6*, Y pestis TopoI 0.1 and PrPC TRFRET 3.8.
For Cc1c(C)c2ccc(OCC(=O)c3ccccc3)cc2oc1=O the results were Mtb FBA inh 2.0, TcdB GH inh -1.7, GDH-TPI counter 18.4, Y pestis TopoI -3.8 and PrPC TRFRET -0.8.
O=c1cc(-c2ccccc2)nc2c(-c3ccccc3)c(C(F)(F)F)[nH]n12 was read as Mtb FBA inh active, TcdB GH inh -0.1, GDH-TPI counter 10.0, Y pestis TopoI 1.0 and PrPC TRFRET 2.0.
Screening COc1ccc(CN(C)C[C@H]2OCCCC[C@@H](C)Oc3ccc(NC(=O)c4ccccc4)cc3C(=O)N([C@@H](C)CO)C[C@@H]2C)cc1 returned TcdB GH inh -2.0.
COc1ccc2cc(C(=O)C3CCCN(C4CCOCC4)C3)ccc2c1 (stereo unspecified) was read as Mtb FBA inh 148.2*, TcdB GH inh 1.4, GDH-TPI counter 20.1, Y pestis TopoI -1.4 and PrPC TRFRET 5.9.
`COc1cccc(-c2ccc3c(c2)[C@@H]2[C@@H](CCN2C(=O)C2CCOCC2)[C@@H](CO)N3)c1` gave TcdB GH inh -1.4.
For CCOc1ccccc1C1C2=C(COC2=O)Nc2cc3c(cc21)OCO3 (stereo unspecified) the results were Mtb FBA inh 10.8, TcdB GH inh -3.2, GDH-TPI counter 1.6, Y pestis TopoI 1.7 and PrPC TRFRET 9.6.
COCC(=O)Nc1ccc2c(c1)[C@H]1C[C@H](CC(=O)N[C@H](C)c3ccccc3)O[C@H](CO)[C@H]1O2 was read as TcdB GH inh -0.5.
Screening CC(C)C(OC(=O)/C=C/c1ccc2c(c1)OCO2)C(=O)NC(N)=O (stereo unspecified) returned Mtb FBA inh 14.3, TcdB GH inh 0.0, GDH-TPI counter 41.5*, Y pestis TopoI -0.1 and PrPC TRFRET 0.2.

Screening data (PubChem)
